Results published in PubChem BioAssay AID686978 (National Center for Advancing Translational Sciences (NCATS), 2013).
The campaign covered roughly 420,000 compounds. About 64,000 (15%) were called active. Inconclusive results (about 27%) are left out. Not all results are given here. Values without a mark were called inactive. Calls come from the whole dose curve; as a rule, active = well fitted inhibition curve with a large enough effect; inconclusive = small, poorly fitted or top-dose-only effect; inactive = flat fitted curve, though single readings scatter.

Experiment: qHTS for Inhibitors of human tyrosyl-DNA phosphodiesterase 1 (TDP1): qHTS in cells in absence of CPT; note: nearly all actives have a fitted effect of over 55% in size
Conditions: DT40 Tdp1-/- hTDP1 cells, no CPT, ATP luminescence, 48 h; activity change, negative = growth inhibition: at 46.2 µM (top of the series)
Procedure, shortened: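 DT40 Tdp1-/-;hTDP1 cells, no CPT (DMSO vehicle only), 400 cells/well; compounds pin-transferred; ≥48 hr, 37 °C; CellTiter-Glo 30 min RT dark, luminescence read.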
% is set by controls: 0 for no effect and ±100 for the full control effect; potency is the fitted concentration of half-maximal effect.

| Structure (SMILES) | activity change, negative = growth inhibition [%] | Potency |
| --- | --- | --- |
| CN(C)C(=O)N1CCNCC1 | 1.26 | – |
| CC(=O)Nc1ccc(NS(=O)(=O)c2ccc3c(c2)NC(=O)CC(=O)N3)cc1 | 16.8 | – |
| O=C(NNS(=O)(=O)c1ccc(Cl)cc1)C1CCN(Cc2ccccc2)CC1 | -15.1 | – |
| COC(=O)[C@H](Cc1ccccc1)NC(=O)N1CC(C)OC(C)C1 (stereo partly specified) | 12 | – |
| COc1ccccc1CNS(=O)(=O)CC12CCC(CC1=O)C2(C)C (stereo unspecified) | 3.54 | – |
| O=C(CCc1ccccc1)NCc1ccc2c(c1)CCN2C(=O)c1ccccc1 | – | 20.6 µM (active) |
| O=S(=O)(c1cccc(C(F)(F)F)c1)N1c2ccccc2-n2cccc2C1c1cccnc1 (stereo unspecified) | – | 18.4 µM (active) |
| CCCN(CCC)S(=O)(=O)c1ccc(C(=O)N2CC3CCC(CC3)C2)cc1 | – | 23.1 µM (active) |
| COc1ccc(NC(=O)CCCOc2ccc(C(C)=O)cc2)cc1S(=O)(=O)N1CCCCC1 | – | 25.9 µM (active) |
| Cc1ccc(CNC(=O)C2CCCN2S(=O)(=O)c2ccc3c(c2)C(C)(C)C(=O)N3C)cc1 (stereo unspecified) | -20.1 | – |
| CCC(C)NC(=O)c1ccccc1NC(=O)c1ccccc1N(C)S(C)(=O)=O (stereo unspecified) | -19.8 | – |
| Cc1cccc(NC(=O)C2CCN(C(=O)NC3CCCCC3)CC2)c1 | -3.04 | – |
| O=c1[nH]n2c(=O)c3c([nH]c2c1N=Nc1ccccc1)CCC3 | -20.5 | – |
| Cc1ccc(SC(CC(=O)c2ccc(C(C)(C)C)cc2)C(=O)O)cc1 (stereo unspecified) | – | 2.91 µM (active) |
| CCOC1=C2CN(S(=O)(=O)c3ccc(C)cc3)[C@H](c3cccs3)C[C@H]2[C@H]2C(=O)N(c3ccccc3)C(=O)[C@H]2C1 | -26.4 | – |
| CCN1CCN(CCCNC(=O)c2cnn(-c3ccc(C)cc3C)c2C2CCN(C(=O)OC(C)(C)C)CC2)CC1 | – | 20.6 µM (active) |
| Cc1ccc(CN2CCN(/N=C/c3ccco3)CC2)c(C)c1 | -18.1 | – |
| CNC(=O)C1CCN(S(=O)(=O)c2c(C)noc2/C=C/c2cccc(C)c2)CC1 | -2.36 | – |
| CCN(CC)CCCN=Cc1c(O)n(-c2ccc(C)cc2)c(=O)c2ccccc12 | -22.5 | – |
| COc1ccc(OC)c(C(=O)c2ccc(C(=O)O)cc2)c1 | -7.17 | – |
| CC(C)OC(=O)CC(=O)CC(O)c1cccc([N+](=O)[O-])c1 (stereo unspecified) | -12.4 | – |
| CCN1C(=O)[C@H]2[C@@H](c3ccccc3)N[C@]3(CCCN(Cc4ccc(C)cc4)C3=O)[C@H]2C1=O | -5.24 | – |
| O=C(NCc1ccc2c(c1)OCO2)c1ccc2c(c1)C(=O)N(CC1CCCO1)C2=O (stereo unspecified) | -27.4 | – |
| Cn1c(=O)c(Sc2ccc(Cl)cc2)c(O)c2ccccc21 | -22.1 | – |
| NC(=O)NCCCC(=O)O | 25.5 | – |
| COc1ccc(-c2ccc(OC(=O)NC3CCS(=O)(=O)C3)cc2)cc1 (stereo unspecified) | – | 8.2 µM (active) |

| Structure (SMILES) | activity change, negative = growth inhibition [%] | Potency |
| --- | --- | --- |
| O=C(CCNS(=O)(=O)c1ccccc1C(F)(F)F)NCc1ccc2c(c1)OCO2 | -0.322 | – |
| CC(C)C[C@@H]1COc2cc(N3CCC[C@@H]3CO)ccc2S(=O)(=O)N1 | 5.3 | – |
| O=C(O)CSc1nccc2ccccc12 | -14.4 | – |
| O=C(N/N=C/c1ccc(Br)o1)c1cncc(Br)c1 | 14.6 | – |
| Cc1cc(C)c2c(-n3cccc3)c(C(=O)NNS(=O)(=O)c3ccc(F)cc3)sc2n1 | 3.21 | – |
| CCCCOc1ccc(N(CC(=O)NC(C)C)C(=O)CCC(=O)Nc2ccccn2)cc1 | -34.6 | – |
| Cc1noc(/C=C/N(C)C)c1S(=O)(=O)N1CCCC(C(=O)NCc2ccco2)C1 (stereo unspecified) | 1.87 | – |
| Cc1cc(N2C(=O)C(=O)/C(=C(/O)c3ccc(Cl)cc3)C2c2cccc(Br)c2)no1 (stereo unspecified) | -5.42 | – |
| Cn1c(SCC(=O)C(C)(C)C)nnc1-c1ccccn1 | 27.4 | – |
| CCOc1ccc(-c2ccc(SCC(=O)N3CCOCC3)nn2)cc1 | 2.68 | – |
| CCOC(=O)CN1CCC(c2ccccc2)CC1 | -7.84 | – |
| COC(=O)C1=NN(c2ccccc2)C2C(=O)N(c3ccccc3OC)C(=O)C12 (stereo unspecified) | 0.0774 | – |
| O=C(Nc1cccc(F)c1)N1C2CCC1CC(O)(c1cccnc1)C2 (stereo unspecified) | -5.57 | – |
| COCCCNC(NC(=O)c1ccc(C)cc1)C(Cl)(Cl)Cl (stereo unspecified) | – | 14.6 µM (active) |
| COc1ccc(NC(=O)C2=C(C)NC(=O)NC2c2ccccc2[N+](=O)[O-])cc1 (stereo unspecified) | -13.5 | – |
| CC1=C(C(N)=O)C(c2ccc(Br)cc2)n2ncnc2N1 (stereo unspecified) | -12.6 | – |
| COCCN(C(=O)CCC(=O)Nc1nccs1)C(C(=O)NCCC(C)C)c1ccc(F)cc1 (stereo unspecified) | -22.3 | – |
| COc1ccccc1C1C(C(=O)N2CCCCC2)=C(C)Nc2nc3ccccc3n21 (stereo unspecified) | 2.64 | – |
| COc1ccc2[nH]c3c(c2c1)CCN1C(=O)C(CC(=O)NCc2cccc(C(F)(F)F)c2)C[C@H](C(=O)N2CCOCC2)[C@@]31C (stereo partly specified) | -25.2 | – |
| CCc1nnc(NC(=O)C2CC(=O)N(c3ccc4c(c3)OCCO4)C2)s1 (stereo unspecified) | – | 18.4 µM (active) |
| CCSc1nnc2c(n1)OC(c1ccc(OCC(=O)O)cc1)Nc1ccccc1-2 (stereo unspecified) | -18 | – |
| COc1cccc(CN2CCN(Cc3ccc4cccc(F)c4n3)CC2CCO)c1 (stereo unspecified) | -27.6 | – |
| N#Cc1ccc(COC(=O)Cn2nnc(-c3ccccc3)n2)cc1 | -19 | – |
| CCOc1ccccc1C1CC(c2ccc(Cl)cc2)Nc2nc(N)nn21 (stereo unspecified) | – | 16.4 µM (active) |
| Nc1c(C(=O)Nc2ccc3c(c2)OCCO3)nnn1Cc1ccccc1 | -27.2 | – |
